Source: the supplement of paper PMC11732987, “Enantioselective OTUD7B fragment discovery through chemoproteomics screening and high-throughput optimisation” (Communications Chemistry, 2025)
Values without a mark were called inactive.

Experiments:
Experiment in all cases: log2 ratio of Biotin-Ahx-Ub-VS probe labelling (fragment/DMSO); higher = less target engagement (more negative = stronger competition), active = hit call of the paper (q ≤ 0.05, log2 ratio ≤ -1)
Conditions in all cases: compound concentration: 200 uM; treatment time: 3 h
USP19 = biological target: T1, USP19 (UniProt O94966)
T1 sequence (whole entry): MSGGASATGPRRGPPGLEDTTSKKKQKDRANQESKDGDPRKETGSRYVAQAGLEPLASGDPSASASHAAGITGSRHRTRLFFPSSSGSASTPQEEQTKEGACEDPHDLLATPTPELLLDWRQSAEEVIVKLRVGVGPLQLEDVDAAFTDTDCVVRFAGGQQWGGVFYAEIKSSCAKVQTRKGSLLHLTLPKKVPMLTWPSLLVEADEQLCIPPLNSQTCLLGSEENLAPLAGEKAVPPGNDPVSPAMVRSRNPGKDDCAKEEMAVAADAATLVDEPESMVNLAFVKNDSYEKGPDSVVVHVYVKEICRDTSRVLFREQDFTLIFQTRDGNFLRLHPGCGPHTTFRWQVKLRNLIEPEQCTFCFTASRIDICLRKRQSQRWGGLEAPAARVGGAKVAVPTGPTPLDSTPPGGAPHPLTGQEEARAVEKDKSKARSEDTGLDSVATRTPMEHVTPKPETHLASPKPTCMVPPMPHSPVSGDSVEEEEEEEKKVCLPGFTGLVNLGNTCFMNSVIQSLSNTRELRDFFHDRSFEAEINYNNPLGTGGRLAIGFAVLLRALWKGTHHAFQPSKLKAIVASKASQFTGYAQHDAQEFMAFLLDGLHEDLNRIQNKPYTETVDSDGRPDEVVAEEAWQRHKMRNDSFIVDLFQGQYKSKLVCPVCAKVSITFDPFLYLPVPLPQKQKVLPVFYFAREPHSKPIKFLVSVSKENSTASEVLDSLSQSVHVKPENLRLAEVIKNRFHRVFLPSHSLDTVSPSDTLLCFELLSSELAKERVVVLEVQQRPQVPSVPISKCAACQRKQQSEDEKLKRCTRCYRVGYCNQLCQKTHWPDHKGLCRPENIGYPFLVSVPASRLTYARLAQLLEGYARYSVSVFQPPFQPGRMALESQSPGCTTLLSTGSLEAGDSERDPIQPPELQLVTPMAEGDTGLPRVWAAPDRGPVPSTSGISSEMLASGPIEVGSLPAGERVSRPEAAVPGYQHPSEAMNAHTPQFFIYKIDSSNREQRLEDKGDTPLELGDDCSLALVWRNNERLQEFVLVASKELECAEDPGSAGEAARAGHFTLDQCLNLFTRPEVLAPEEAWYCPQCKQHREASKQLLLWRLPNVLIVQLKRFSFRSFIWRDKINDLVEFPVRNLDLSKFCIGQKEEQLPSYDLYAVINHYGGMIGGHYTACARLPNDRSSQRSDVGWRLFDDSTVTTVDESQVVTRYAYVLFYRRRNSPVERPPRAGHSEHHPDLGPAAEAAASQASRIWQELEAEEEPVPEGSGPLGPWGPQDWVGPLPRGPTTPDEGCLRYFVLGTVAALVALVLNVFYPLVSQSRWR
Procedure, shortened: (§1)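 The table lists average log2 ratios of fragment over vehicle, from an unpaired t-test on global-median-normalised Spectronaut label-free quantities. Proteins with ≥2 unique peptides were used. Samples were HEK293T lysate (495 µg) treated in triplicate with fragment at 200 µM or vehicle for 3 h, then with Biotin-Ahx-Ub-VS (0.5 µM final) for 1 h, with labelled DUBs NeutrAvidin-enriched and run by diaPASEF LC-MS/MS.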

USP22 = biological target: T2, USP22 (UniProt Q9UPT9)
T2 sequence (whole entry): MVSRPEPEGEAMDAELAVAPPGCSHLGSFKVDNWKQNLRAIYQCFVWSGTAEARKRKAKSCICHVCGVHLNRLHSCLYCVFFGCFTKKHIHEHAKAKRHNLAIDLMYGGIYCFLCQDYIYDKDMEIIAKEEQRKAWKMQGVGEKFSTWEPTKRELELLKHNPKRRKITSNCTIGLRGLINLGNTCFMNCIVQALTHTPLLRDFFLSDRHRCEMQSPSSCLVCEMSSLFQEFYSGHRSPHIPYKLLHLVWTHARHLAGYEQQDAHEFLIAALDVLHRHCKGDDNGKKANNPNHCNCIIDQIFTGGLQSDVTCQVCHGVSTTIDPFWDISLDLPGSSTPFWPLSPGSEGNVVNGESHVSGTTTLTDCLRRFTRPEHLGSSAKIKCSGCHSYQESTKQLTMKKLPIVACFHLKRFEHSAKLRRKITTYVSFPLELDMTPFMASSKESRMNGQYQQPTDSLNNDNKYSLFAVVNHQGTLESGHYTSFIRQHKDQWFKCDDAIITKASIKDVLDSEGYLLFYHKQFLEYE
Procedure, shortened: as §1

USP24 = USP24 (UniProt Q9UPU5)
Procedure, shortened: as §1

USP25 = biological target: T3, USP25 (UniProt Q9UHP3)
T3 sequence (whole entry): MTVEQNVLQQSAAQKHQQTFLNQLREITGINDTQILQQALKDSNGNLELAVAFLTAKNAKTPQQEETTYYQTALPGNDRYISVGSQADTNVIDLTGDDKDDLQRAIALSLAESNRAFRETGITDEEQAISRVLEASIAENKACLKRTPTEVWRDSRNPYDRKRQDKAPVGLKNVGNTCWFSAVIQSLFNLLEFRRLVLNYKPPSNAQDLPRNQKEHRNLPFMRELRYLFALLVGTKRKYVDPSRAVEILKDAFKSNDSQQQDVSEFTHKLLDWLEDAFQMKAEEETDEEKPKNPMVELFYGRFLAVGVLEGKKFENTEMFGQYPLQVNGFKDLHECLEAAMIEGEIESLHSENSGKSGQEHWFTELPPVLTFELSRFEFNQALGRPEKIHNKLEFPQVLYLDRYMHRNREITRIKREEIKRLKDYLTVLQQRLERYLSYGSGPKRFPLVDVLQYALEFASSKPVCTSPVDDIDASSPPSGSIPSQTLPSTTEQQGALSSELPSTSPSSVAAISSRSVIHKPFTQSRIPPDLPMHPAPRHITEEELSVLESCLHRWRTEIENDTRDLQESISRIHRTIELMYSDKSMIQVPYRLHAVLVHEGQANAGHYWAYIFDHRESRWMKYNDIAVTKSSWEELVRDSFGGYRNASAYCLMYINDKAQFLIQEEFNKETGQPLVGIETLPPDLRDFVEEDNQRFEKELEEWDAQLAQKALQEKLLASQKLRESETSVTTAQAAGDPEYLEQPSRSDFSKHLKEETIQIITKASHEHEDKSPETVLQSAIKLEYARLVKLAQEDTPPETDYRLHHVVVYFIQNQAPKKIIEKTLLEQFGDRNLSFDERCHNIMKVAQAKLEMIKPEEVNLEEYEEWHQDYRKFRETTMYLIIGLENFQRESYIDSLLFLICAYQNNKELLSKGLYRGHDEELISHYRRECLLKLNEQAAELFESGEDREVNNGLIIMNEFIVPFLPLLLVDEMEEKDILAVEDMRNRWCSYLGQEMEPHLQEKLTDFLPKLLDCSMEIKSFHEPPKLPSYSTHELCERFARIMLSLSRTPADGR
Procedure, shortened: as §1

USP28 = biological target: T4, USP28 (UniProt Q96RU2)
T4 sequence (whole entry): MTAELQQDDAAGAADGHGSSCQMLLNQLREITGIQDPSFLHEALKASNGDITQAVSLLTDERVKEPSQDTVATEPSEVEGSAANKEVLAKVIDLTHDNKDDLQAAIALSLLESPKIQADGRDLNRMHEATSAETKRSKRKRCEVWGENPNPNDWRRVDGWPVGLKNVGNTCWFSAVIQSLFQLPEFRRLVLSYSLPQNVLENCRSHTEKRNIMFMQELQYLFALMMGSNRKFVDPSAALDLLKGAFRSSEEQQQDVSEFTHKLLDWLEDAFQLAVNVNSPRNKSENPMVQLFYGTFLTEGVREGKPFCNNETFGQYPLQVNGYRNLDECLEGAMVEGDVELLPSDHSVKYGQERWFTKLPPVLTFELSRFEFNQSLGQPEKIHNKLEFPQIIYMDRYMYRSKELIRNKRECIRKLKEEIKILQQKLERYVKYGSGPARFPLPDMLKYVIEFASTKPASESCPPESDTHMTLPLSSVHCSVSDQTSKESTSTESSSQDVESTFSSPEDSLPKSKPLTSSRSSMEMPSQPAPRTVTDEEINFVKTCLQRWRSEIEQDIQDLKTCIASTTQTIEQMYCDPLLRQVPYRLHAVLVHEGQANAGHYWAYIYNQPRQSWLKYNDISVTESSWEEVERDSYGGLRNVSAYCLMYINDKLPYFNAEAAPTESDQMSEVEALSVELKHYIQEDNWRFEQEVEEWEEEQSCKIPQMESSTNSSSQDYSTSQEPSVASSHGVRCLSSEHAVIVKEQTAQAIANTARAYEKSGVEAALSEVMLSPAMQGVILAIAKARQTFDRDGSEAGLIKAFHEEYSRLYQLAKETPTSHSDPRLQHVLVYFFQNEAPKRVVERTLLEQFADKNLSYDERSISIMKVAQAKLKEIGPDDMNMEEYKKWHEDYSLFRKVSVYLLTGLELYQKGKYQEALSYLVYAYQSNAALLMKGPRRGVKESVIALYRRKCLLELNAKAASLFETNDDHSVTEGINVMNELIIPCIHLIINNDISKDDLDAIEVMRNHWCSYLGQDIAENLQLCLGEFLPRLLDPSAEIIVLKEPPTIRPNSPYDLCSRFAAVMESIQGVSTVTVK
Procedure, shortened: as §1

USP24, sequence (Q9UPU5 whole entry): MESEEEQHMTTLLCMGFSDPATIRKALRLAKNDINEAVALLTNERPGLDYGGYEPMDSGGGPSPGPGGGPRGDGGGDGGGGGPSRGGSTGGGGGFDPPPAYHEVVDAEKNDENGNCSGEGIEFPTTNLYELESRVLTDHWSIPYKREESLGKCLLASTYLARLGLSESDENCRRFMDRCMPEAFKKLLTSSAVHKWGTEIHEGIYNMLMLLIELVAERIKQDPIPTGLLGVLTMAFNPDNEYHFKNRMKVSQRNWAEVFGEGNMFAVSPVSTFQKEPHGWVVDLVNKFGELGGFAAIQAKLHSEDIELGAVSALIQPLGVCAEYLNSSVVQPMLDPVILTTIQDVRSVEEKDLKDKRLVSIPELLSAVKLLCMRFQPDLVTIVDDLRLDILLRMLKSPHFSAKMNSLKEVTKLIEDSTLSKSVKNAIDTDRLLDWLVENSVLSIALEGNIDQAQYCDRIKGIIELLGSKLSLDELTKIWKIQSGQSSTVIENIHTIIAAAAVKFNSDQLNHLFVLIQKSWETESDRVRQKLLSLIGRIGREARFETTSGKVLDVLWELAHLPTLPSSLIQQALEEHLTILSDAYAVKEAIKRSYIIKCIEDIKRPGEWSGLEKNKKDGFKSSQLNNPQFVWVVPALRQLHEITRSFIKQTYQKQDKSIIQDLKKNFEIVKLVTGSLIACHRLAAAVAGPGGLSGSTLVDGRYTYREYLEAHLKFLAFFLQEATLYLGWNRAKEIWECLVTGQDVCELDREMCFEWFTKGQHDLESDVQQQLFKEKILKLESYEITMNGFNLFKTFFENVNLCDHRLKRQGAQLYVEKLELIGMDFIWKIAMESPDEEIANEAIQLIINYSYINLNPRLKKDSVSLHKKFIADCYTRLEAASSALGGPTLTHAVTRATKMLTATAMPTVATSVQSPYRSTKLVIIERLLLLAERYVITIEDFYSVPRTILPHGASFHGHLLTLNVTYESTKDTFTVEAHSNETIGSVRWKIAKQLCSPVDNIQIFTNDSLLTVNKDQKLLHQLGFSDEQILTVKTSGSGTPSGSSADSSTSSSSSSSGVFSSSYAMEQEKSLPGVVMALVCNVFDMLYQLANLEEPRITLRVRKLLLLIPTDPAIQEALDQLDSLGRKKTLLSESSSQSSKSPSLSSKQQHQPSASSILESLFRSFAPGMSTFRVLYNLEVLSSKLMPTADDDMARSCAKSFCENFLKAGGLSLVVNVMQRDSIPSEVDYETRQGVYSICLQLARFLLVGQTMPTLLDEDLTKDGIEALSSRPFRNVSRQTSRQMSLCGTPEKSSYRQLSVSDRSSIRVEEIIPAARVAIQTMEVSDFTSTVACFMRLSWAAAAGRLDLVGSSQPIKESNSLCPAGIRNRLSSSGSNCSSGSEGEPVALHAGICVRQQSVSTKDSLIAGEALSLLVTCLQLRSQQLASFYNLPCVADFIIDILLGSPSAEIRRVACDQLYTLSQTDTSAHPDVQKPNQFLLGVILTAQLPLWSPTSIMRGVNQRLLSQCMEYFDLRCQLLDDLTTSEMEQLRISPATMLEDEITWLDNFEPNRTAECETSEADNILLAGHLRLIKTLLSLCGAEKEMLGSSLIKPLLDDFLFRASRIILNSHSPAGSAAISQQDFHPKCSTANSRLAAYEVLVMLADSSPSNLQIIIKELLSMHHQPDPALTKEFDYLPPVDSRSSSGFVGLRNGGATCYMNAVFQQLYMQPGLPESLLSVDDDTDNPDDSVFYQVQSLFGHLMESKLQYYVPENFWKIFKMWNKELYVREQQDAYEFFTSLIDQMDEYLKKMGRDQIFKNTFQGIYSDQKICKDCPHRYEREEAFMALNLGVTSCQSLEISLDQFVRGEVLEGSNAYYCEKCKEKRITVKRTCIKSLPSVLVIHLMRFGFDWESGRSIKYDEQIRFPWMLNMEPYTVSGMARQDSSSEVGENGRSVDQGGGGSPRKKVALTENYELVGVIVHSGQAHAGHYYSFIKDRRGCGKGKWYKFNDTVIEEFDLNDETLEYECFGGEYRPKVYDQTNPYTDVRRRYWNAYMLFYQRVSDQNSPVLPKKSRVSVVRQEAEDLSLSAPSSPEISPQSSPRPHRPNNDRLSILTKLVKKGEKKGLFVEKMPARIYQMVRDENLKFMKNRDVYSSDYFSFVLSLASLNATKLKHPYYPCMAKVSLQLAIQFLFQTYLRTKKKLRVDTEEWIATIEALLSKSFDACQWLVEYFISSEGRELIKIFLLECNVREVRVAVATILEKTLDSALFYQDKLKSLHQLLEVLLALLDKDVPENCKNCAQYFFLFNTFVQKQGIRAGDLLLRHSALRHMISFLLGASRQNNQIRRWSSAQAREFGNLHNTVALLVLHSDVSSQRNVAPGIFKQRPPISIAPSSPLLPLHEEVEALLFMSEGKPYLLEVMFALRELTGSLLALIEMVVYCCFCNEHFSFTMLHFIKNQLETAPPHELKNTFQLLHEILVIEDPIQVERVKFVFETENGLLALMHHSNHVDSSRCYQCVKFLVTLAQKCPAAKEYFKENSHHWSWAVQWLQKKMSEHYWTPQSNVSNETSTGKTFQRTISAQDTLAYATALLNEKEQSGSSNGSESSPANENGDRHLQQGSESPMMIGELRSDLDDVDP

SMILES: O=C(CCl)N1CCc2[nH]c3ccccc3c2C1
- log2 ratio of Biotin-Ahx-Ub-VS probe labelling (USP19): -0.968
- log2 ratio of Biotin-Ahx-Ub-VS probe labelling (USP22): -0.357
- log2 ratio of Biotin-Ahx-Ub-VS probe labelling (USP24): -1.93 (active)
- log2 ratio of Biotin-Ahx-Ub-VS probe labelling (USP25): -0.589
- log2 ratio of Biotin-Ahx-Ub-VS probe labelling (USP28): -0.765
